The supplement of paper PMC4166925
± gives the standard deviation of the averaged measurements. The full ranking holds about 33,000 sequences; the median of “E-score (dimensionless, -0.5 to 0.5)” is about -0.049, and the highest 2% start at about 0.37. This excerpt belongs to a sample that is enriched for the highest values.

system: T1, PmTbr T-box DNA-binding domain (GST fusion); test: PBM E-score of 8-mer (E-score (dimensionless, -0.5 to 0.5)); Tbr is Tbrain of the sea star Patiria miniata (Pm) or the sea urchin Strongylocentrotus purpuratus (Sp); higher = stronger binding preference; conditions: the construct has about 5 more residues each side
T1 sequence: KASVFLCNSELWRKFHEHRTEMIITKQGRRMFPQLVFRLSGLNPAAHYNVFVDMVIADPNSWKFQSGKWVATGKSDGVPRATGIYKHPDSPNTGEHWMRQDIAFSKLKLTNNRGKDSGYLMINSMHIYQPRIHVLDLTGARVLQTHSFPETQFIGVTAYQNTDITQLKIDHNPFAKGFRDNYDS
Outline: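 Primer extension turned Universal Agilent oligonucleotide arrays double-stranded. They were incubated with 200 nM protein in PBS (pH 7.5); the protein was a GST-fused Tbr T-box DNA-binding domain expressed in BL21 E. coli at 20 °C and purified on glutathione. Every ungapped 8-mer was scored from the scanned, quantified probe intensities, and the Universal PBM Analysis Suite gave each an enrichment E-score averaged over duplicate arrays.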

Sequence | PBM E-score of 8-mer
ATCGCGAG | 0.249 ± 0.0038
CGAACAGC | 0.0465 ± 0.011
CTTCACCC | 0.0387 ± 0.019
ACATTAGG | 0.0856 ± 0.037
ACACCTAT | 0.4662 ± 0.00073
CCCGAATC | 0.00343 ± 0.029
ACACATCT | 0.325 ± 0.019
AACCTCCA | -0.158 ± 0.028
CATGCAGC | -0.0211 ± 0.03
GCTGACCC | -0.159 ± 0.14
ATTTCGCG | 0.4125 ± 0.00097
ACCCACGG | -0.132 ± 0.022
ATGTGTCC | 0.0956 ± 0.026
AACCTATT | -0.172 ± 0.056
CCTTCGCG | 0.2566 ± 0.0012
ACACAGTG | 0.229 ± 0.005
CTGTCAAC | 0.338 ± 0.011
GGGCGTGA | 0.429 ± 0.0092
CAAGAGTG | 0.154 ± 0.047
ACAGTGTA | 0.0105 ± 0.032
AGTGTCAC | 0.449 ± 0.0029
ATGCTAAC | 0.0631 ± 0.061
CGCTAACG | 0.3714 ± 0.0037
ACTGTTAA | 0.21 ± 0.045
ACCAAGTA | 0.0125 ± 0.031

Sequence | PBM E-score of 8-mer
ACCAAAAA | -0.124 ± 0.021
TAGGCCAA | -0.298 ± 0.065
CTGTCGAA | 0.125 ± 0.0096
CAGTGTCG | 0.289 ± 0.0095
AGAGTGCA | 0.0698 ± 0.0037
AAAAGTGA | 0.197 ± 0.059
GGTGTGAC | 0.4864 ± 0.0033
CCCCCAGA | -0.116 ± 0.043
AACCTGAC | 0.111 ± 0.026
CCTCACAC | 0.475 ± 0.005
ATGTGAAC | 0.175 ± 0.039
CCTAGTTC | -0.072 ± 0.0041
GGTGCGTA | 0.2616 ± 0.00075
TACACCCA | 0.129 ± 0.046
ACGTGAAC | 0.112 ± 0.051
CCCAACAC | 0.385 ± 0.0085
CTGCCAAA | 0.186 ± 0.061
GGCGTGCA | -0.00275 ± 0.035
AGTGTTCC | 0.0364 ± 0.038
ACTGTGAG | 0.22 ± 0.017
CTATTATC | -0.101 ± 0.018
CCACCACG | -0.00839 ± 0.13
CAGTGGTA | -0.0733 ± 0.022
AGGTGGCG | 0.412 ± 0.023
AAGGGTGG | 0.1889 ± 0.001

Sequence | PBM E-score of 8-mer
TCCTAGAA | -0.0822 ± 0.13
ACCCTACG | 0.0529 ± 0.027
GACACACC | 0.287 ± 0.073
CCTGACAC | 0.435 ± 0.0077
CTGCTTGC | -0.132 ± 0.025
CTGTCAAG | 0.2006 ± 0.0012
CGGCGTCA | 0.219 ± 0.03
AAGACATT | -0.203 ± 0.097
CGTGTGAA | 0.4524 ± 0.0013
AGTAACAG | 0.037 ± 0.085
CACTCTAG | 0.223 ± 0.0029
AGGTTAAG | -0.186 ± 0.083
CACCTTTC | 0.411 ± 0.034
GAAGCTCC | -0.342 ± 0.041
AGCACTTC | 0.313 ± 0.012
GTGACAAA | 0.428 ± 0.029
ACGTGCCA | 0.367 ± 0.031
TAGCGCGA | 0.3803 ± 0.0017
CTGCCACA | 0.226 ± 0.014
CTGTGAAA | 0.384 ± 0.0085
CGCAACAG | 0.0766 ± 0.031
CCACCCGC | 0.0903 ± 0.013
CGTGGCAC | 0.233 ± 0.052
CCACCTGG | 0.252 ± 0.0058
CGTGAGAA | 0.349 ± 0.039

Sequence | PBM E-score of 8-mer
AACAGTGC | 0.0577 ± 0.058
CGTTATCC | -0.058 ± 0.009
CCGACACC | 0.448 ± 0.018
CACACCGC | 0.334 ± 0.027
AAACCTAA | -0.0751 ± 0.036
AACATTTG | 0.0235 ± 0.04
GTATTCGA | 0.0428 ± 0.0073
ACACATTA | 0.264 ± 0.008
CAGAGGCA | -0.215 ± 0.071
ATTCCTCC | -0.291 ± 0.034
TTGCTAAA | 0.241 ± 0.078
CACACAGG | 0.119 ± 0.044
ACTCTTAT | -0.0869 ± 0.047
CGAAAGCC | -0.0801 ± 0.046
ACGAATTG | 0.0628 ± 0.039
AACTGAGT | -0.0725 ± 0.037
CGAGGTCA | 0.0395 ± 0.11
CTGCCAAC | 0.0539 ± 0.0096
CGGCGTTA | 0.189 ± 0.00085
ATGTCGAA | -0.0919 ± 0.073
GGTACGAC | -0.0493 ± 0.042
GAGACCTA | -0.16 ± 0.033
GGTGAGAA | 0.4754 ± 0.0012
CCTTAACG | 0.00703 ± 0.089
GACATCTC | -0.14 ± 0.016

Sequence | PBM E-score of 8-mer
GACCTACA | -0.125 ± 0.019
CGTTCAAG | -0.177 ± 0.028
AACACACC | 0.3 ± 0.019
CGCGCGAC | 0.291 ± 0.025
AGTGTGTG | 0.338 ± 0.021
ATACCTAT | -0.0294 ± 0.018
GACCTCCC | -0.178 ± 0.0044
AATAGACT | -0.175 ± 0.072
ACTGAAAC | -0.0158 ± 0.016
ATGTTAGA | -0.236 ± 0.027
AGAGGTTC | -0.124 ± 0.022
GTGTCAAC | 0.466 ± 0.007
AGGGTGTG | 0.43 ± 0.027
AAACAGGG | -0.081 ± 0.025
CATCGCAC | 0.373 ± 0.023
TAGTGTCA | 0.395 ± 0.027
ACGCGTGA | 0.38 ± 0.012
GAGTGAGA | 0.334 ± 0.017
AGCGTCAA | 0.258 ± 0.0039
AACCGCAT | -0.147 ± 0.042
ATGCTGCC | -0.293 ± 0.037
AGGTGCGC | 0.293 ± 0.023
GGACACCC | 0.242 ± 0.037
CTCAACAC | 0.321 ± 0.029
GACACGGC | 0.187 ± 0.038

Sequence | PBM E-score of 8-mer
CTGTCATC | 0.141 ± 0.036
AGAGCCAC | -0.0799 ± 0.014
AGGGAACG | 0.0301 ± 0.15
CAGGTGCG | 0.4533 ± 0.0028
CCCATTTA | 0.0289 ± 0.005
AATGTCGA | 0.0192 ± 0.036
ATTTAAGC | -0.191 ± 0.065
CCGCTAGA | 0.0332 ± 0.029
CTTGCGAA | 0.328 ± 0.029
GTCTCACA | 0.392 ± 0.019
GGTGAGAC | 0.3824 ± 0.0024
ATGTCCAG | -0.0643 ± 0.0044
TGTGATAA | 0.406 ± 0.046
AGTGTAAA | 0.287 ± 0.081
ACCATTGG | -0.068 ± 0.046
AACACATC | 0.378 ± 0.013
ATCACAGA | 0.129 ± 0.011
ACACCCGC | 0.376 ± 0.011
CCGGTTAC | -0.0412 ± 0.0065
AGACCTGA | -0.102 ± 0.055
ACCGGTCC | -0.276 ± 0.048
ACGTGAGA | 0.349 ± 0.0086
AGCACCGG | 0.0404 ± 0.045
CAGCTTGG | 0.0903 ± 0.044
GACAGCGC | 0.0941 ± 0.072

Sequence | PBM E-score of 8-mer
CTGAAACC | -0.0317 ± 0.0024
GGTTCGAC | 0.0606 ± 0.091
ATGCGACA | 0.3323 ± 0.0011
ATTCTCAC | 0.435 ± 0.017
AAAACCTA | -0.209 ± 0.086
GGCGATAA | 0.276 ± 0.048
AACACCCG | 0.428 ± 0.0098
AAGTGCTC | 0.0187 ± 0.018
AAGTGTAT | 0.019 ± 0.037
AATGCAGG | -0.116 ± 0.0066
GGGCACCA | -0.125 ± 0.059
ACCCAGTA | -0.234 ± 0.012
AGGTGTGG | 0.483 ± 0.0024
ATACCCTG | -0.154 ± 0.04
CCCACCTA | 0.184 ± 0.016
ACTGTTAC | 0.118 ± 0.043
ACGCGAAC | 0.203 ± 0.043
GGGTGACA | 0.4543 ± 0.0023
ATAGACTG | -0.0183 ± 0.043
CAGGCGTA | -0.0498 ± 0.043
CGTGACAG | 0.27 ± 0.015
CAACCGAG | 0.0284 ± 0.0078
CCTTGTTA | 0.126 ± 0.011
TGTGAAAA | 0.38 ± 0.057
